Measurements taken from ChEMBL document CHEMBL4513135, “CO-ADD screening of IQOG CSIS (Spain) compounds”.
Measured potencies and affinities stand elsewhere.

system: Klebsiella pneumoniae; details: Concentration 32 ug.mL-1; ASSAY_TEST Inhibition of Bacterial Growth; detection method Absorption (OD600); MEDIA CAMHB; plate type 384well; NBS; CORNING #3640; time 18 hr

SMILES | Inhibition [%]
Cn1ccnc1C1c2ccc3ccccc3c2Oc2nc3c(c(N)c21)CCCCC3 (stereo not given) | 8.79
CCOC(=O)C1=C(C)Nc2nc3c(c(N)c2C1c1cccc(OC)c1)CCCC3 (stereo not given) | 2.7
COc1cc(CCC(N)=O)ccc1O | 11.33
Cc1ccc(C(O)SNNc2ncnc3c2c(C)nn3-c2ccccc2)cc1 (stereo not given) | -18.74
N#Cc1c(N)nc(N2CCOCC2)c(C#N)c1-c1ccccc1 | 3.68
O=c1oc2cc(O)ccc2cc1-c1ccccc1 | 3.33
COc1ccc2cc(C3C4=C(CC(C)(C)CC4=O)Oc4nc5c(c(N)c43)CCCCC5)c(Cl)nc2c1 (stereo not given) | 4.86
N#Cc1c(N)nc(NCCCC2CCN(Cc3ccccc3)CC2)c(C#N)c1-c1ccccc1 | 32.61
CC1Cc2c(Cl)nc3nc4c(c(N)c3c2NC1=O)CCCC4 (stereo not given) | 8.15
Cc1nc2c(cc1C#N)c(N)nn2C | 19.03
CC(C)(C)OC(=O)N[C@H]1CC[C@H](O)CC1 | 7.91
COc1nc2nc3c(c(N)c2cc1C#N)CN(Cc1ccccc1)CC3 | 8.31
Cl.NNN1CCc2ccccc21 | 17.38
C=C1CN(C)c2ncc(C#N)c(=N)n21 | 0.03
COc1ccc(/C=C2/N=C(c3ccccc3)OC2=O)cc1OC | -24.56
O=C1OC(c2ccccc2)=NC1=Cc1ccc([N+](=O)[O-])cc1 | 9.13
Cc1ccc(C2c3c(Cl)nnnc3Oc3ccc4ccccc4c32)cc1 (stereo not given) | 9.62
N#CC1=C(N)Oc2ccc3ccccc3c2C1c1ccccc1 (stereo not given) | 9.26
CSC1=NC2(CC2c2ccccc2)C(=O)N1C (stereo not given) | -3.2
Cc1cnc(NC(=O)OC(C)(C)C)c(Br)c1 | 17.7

SMILES | Inhibition [%]
N#CC1(Br)C(=NBr)Oc2c(ccc3ccccc23)C1c1ccc([N+](=O)[O-])cc1 (stereo not given) | 12.27
C#CCN(C)c1nc(Sc2ccccc2)c(C#N)c(-c2ccccc2)c1C#N | 17.28
Nc1c2c(nc3c1C(c1ccccc1)c1ccc4ccccc4c1O3)CCCC2 (stereo not given) | 7.96
Cc1ccccc1-c1c(C=N)c(N)nc2c1S(=O)(=O)OC2(C)C | 10.81
COc1ccc2c(c1)cc(C(=O)Nc1ccccc1)n2C | 8.32
C#CCN(C)Cc1cc2cc(OCCCC3CCN(Cc4ccc(OC)c5ncccc45)CC3)ccc2n1C | -9.53
O=C(NNC(Cc1ccccc1)Cc1ccccc1)c1cc2ccccc2[nH]1 | 6.36
Cn1ccnc1C1c2c(nc3c(c2N)CCC3)Oc2ccc3ccccc3c21 (stereo not given) | 7.74
N#Cc1cc(C#N)c(NCCO)nc1N | 12.5
C/C(=N\NC(=O)c1cc2ccccc2n1Cc1ccccc1)C1CC1 | 4.04
N#Cc1ccc(Br)cc1N | 26.43
CC(=O)C(=Cc1ccccc1)C(=O)O[C@H]1C[C@H](C)CC[C@H]1C(C)C | 13.75
O=C(Cc1ccccc1)N/N=C/c1c[nH]c2ccccc12 | 20.21
C=C1CN(Cc2ccccc2)c2c(C#N)c(-c3ccccc3)c(C#N)c(=N)n21 | 17.58
CCC(CC)NNC(=O)c1cc2ccccc2n1C | 9.15
CC(=O)Nc1nc(Cl)c(C#N)c(-c2ccccc2)c1C#N | 7.97
CCOC(=O)C1=C(C)OC(N)=C(C#N)C1c1ccco1 (stereo not given) | 6.85
COc1cccc(C2C(C#N)=C(N)Oc3[nH]nc(C)c32)c1 (stereo not given) | 26.54
COc1ccc(C2c3c(nc4c(c3N)CCCC4)Oc3ccc4ccccc4c32)c(OC)c1 (stereo not given) | 6.37
OCc1cc2ccccc2[nH]1 | 6.48

system: Candida albicans; details: 32 ug/mL

SMILES | Inhibition [%]
Cn1ccnc1C1c2ccc3ccccc3c2Oc2nc3c(c(N)c21)CCCCC3 (stereo not given) | 1.99
CCOC(=O)C1=C(C)Nc2nc3c(c(N)c2C1c1cccc(OC)c1)CCCC3 (stereo not given) | 5.35
COc1cc(CCC(N)=O)ccc1O | -0.74
Cc1ccc(C(O)SNNc2ncnc3c2c(C)nn3-c2ccccc2)cc1 (stereo not given) | 1.06
N#Cc1c(N)nc(N2CCOCC2)c(C#N)c1-c1ccccc1 | 1.23
O=c1oc2cc(O)ccc2cc1-c1ccccc1 | -0.21
COc1ccc2cc(C3C4=C(CC(C)(C)CC4=O)Oc4nc5c(c(N)c43)CCCCC5)c(Cl)nc2c1 (stereo not given) | 23
N#Cc1c(N)nc(NCCCC2CCN(Cc3ccccc3)CC2)c(C#N)c1-c1ccccc1 | 1.5
CC1Cc2c(Cl)nc3nc4c(c(N)c3c2NC1=O)CCCC4 (stereo not given) | 2.83
Cc1nc2c(cc1C#N)c(N)nn2C | 3.97
CC(C)(C)OC(=O)N[C@H]1CC[C@H](O)CC1 | 0.02
COc1nc2nc3c(c(N)c2cc1C#N)CN(Cc1ccccc1)CC3 | 1.24
Cl.NNN1CCc2ccccc21 | 2.29
C=C1CN(C)c2ncc(C#N)c(=N)n21 | 0.69
COc1ccc(/C=C2/N=C(c3ccccc3)OC2=O)cc1OC | -0.31
O=C1OC(c2ccccc2)=NC1=Cc1ccc([N+](=O)[O-])cc1 | -1.46
Cc1ccc(C2c3c(Cl)nnnc3Oc3ccc4ccccc4c32)cc1 (stereo not given) | 2.22
N#CC1=C(N)Oc2ccc3ccccc3c2C1c1ccccc1 (stereo not given) | 1.08
CSC1=NC2(CC2c2ccccc2)C(=O)N1C (stereo not given) | 0.11
Cc1cnc(NC(=O)OC(C)(C)C)c(Br)c1 | -0.1

SMILES | Inhibition [%]
N#CC1(Br)C(=NBr)Oc2c(ccc3ccccc23)C1c1ccc([N+](=O)[O-])cc1 (stereo not given) | 25.9
C#CCN(C)c1nc(Sc2ccccc2)c(C#N)c(-c2ccccc2)c1C#N | 1.53
Nc1c2c(nc3c1C(c1ccccc1)c1ccc4ccccc4c1O3)CCCC2 (stereo not given) | 0.57
Cc1ccccc1-c1c(C=N)c(N)nc2c1S(=O)(=O)OC2(C)C | -0.01
COc1ccc2c(c1)cc(C(=O)Nc1ccccc1)n2C | 2.05
C#CCN(C)Cc1cc2cc(OCCCC3CCN(Cc4ccc(OC)c5ncccc45)CC3)ccc2n1C | 0.97
O=C(NNC(Cc1ccccc1)Cc1ccccc1)c1cc2ccccc2[nH]1 | -2.25
Cn1ccnc1C1c2c(nc3c(c2N)CCC3)Oc2ccc3ccccc3c21 (stereo not given) | 1.46
N#Cc1cc(C#N)c(NCCO)nc1N | 1.22
C/C(=N\NC(=O)c1cc2ccccc2n1Cc1ccccc1)C1CC1 | 0.9
N#Cc1ccc(Br)cc1N | 18
CC(=O)C(=Cc1ccccc1)C(=O)O[C@H]1C[C@H](C)CC[C@H]1C(C)C | 10.8
O=C(Cc1ccccc1)N/N=C/c1c[nH]c2ccccc12 | 3.09
C=C1CN(Cc2ccccc2)c2c(C#N)c(-c3ccccc3)c(C#N)c(=N)n21 | 2.82
CCC(CC)NNC(=O)c1cc2ccccc2n1C | 5.89
CC(=O)Nc1nc(Cl)c(C#N)c(-c2ccccc2)c1C#N | 1.84
CCOC(=O)C1=C(C)OC(N)=C(C#N)C1c1ccco1 (stereo not given) | 1.71
COc1cccc(C2C(C#N)=C(N)Oc3[nH]nc(C)c32)c1 (stereo not given) | 0.08
COc1ccc(C2c3c(nc4c(c3N)CCCC4)Oc3ccc4ccccc4c32)c(OC)c1 (stereo not given) | 10.9
OCc1cc2ccccc2[nH]1 | 2.35
